Laboratory results as given in PubChem BioAssay (NCATS).
Records with an inconclusive call do not appear. Entries that show only a call come without a potency. Calls of active or inactive are those of the source. Calls come from the whole dose curve; as a rule, active = well fitted curve in the direction sought with a large enough effect; inconclusive = small, poorly fitted or top-dose-only effect, or another doubt; inactive = no such curve, though single readings can be large; an effect the other way counts as inactive or inconclusive.

Key:
[1] = molecular target: ATP-dependent 6-phosphofructokinase (Trypanosoma brucei brucei) (UniProt O15648); test: qHTS Assay to Find Inhibitors of T. brucei phosphofructokinase: hit validation (AID 492961);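 note: luminescence reports ADP formed as PFK phosphorylates fructose-6-phosphate with ATP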
Sequence of ATP-dependent 6-phosphofructokinase (Trypanosoma brucei brucei) (O15648 whole entry, looked up): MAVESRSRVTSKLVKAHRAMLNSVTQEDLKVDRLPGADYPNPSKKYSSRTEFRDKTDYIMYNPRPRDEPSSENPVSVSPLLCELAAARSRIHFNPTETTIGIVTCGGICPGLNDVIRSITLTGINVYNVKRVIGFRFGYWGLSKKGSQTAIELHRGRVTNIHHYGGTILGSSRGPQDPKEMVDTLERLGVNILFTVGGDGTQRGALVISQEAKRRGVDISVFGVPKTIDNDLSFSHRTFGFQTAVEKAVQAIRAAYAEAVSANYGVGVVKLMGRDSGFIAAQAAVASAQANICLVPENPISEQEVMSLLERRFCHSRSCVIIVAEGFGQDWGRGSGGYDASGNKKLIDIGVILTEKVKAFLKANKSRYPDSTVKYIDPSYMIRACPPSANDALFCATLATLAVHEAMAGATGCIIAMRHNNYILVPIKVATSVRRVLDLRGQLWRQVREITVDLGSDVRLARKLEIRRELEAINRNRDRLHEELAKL
How it was run: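 PFK 1.25 nM, F6P 0.5 mM, ATP 0.1 mM, MgCl2 5 mM, 0.1 M TEA pH 8.0, Tween20 0.01%, BSA 0.1%; 45 min RT. ADP-Glo two-step detection, luminescence. qHTS titration; curve fitting with curve-class categorization.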

[2] = molecular target: Luciferin 4-monooxygenase (Photinus pyralis) (UniProt P08659); test: Biochemical firefly luciferase enzyme assay for NPC (AID 624030);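 note: purified P. pyralis luciferase at 10 nM with luciferin and ATP substrate; nearly all actives have a fitted effect of over 70% in size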
Sequence of Luciferin 4-monooxygenase (Photinus pyralis) (P08659 whole entry, looked up): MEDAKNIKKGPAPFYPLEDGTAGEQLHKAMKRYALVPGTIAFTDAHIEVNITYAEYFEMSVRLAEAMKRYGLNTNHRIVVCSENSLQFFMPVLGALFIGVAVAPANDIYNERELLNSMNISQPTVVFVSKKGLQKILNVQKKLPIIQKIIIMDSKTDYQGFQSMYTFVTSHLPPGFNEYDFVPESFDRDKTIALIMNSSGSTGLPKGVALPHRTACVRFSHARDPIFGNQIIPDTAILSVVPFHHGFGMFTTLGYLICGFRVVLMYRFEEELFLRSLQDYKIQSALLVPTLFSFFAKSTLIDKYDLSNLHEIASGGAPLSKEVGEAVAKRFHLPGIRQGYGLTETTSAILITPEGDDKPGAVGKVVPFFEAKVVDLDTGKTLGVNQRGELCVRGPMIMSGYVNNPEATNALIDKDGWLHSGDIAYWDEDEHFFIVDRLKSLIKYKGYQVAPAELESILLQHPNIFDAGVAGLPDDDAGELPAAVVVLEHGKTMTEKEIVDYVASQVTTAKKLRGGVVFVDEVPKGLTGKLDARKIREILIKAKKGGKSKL
How it was run: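 Counter-screen for direct inhibition of the luciferase enzyme by approved-drug library compounds, run at 10 nM enzyme in 50 mM Tris acetate (final). Luminescence was read within 5 min of enzyme-buffer addition and normalized to PTC124 versus DMSO (0%).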

AS120 = test: qHTS profiling for inhibitors of Plasmodium falciparum proliferation (AID 504749); note: nearly all actives have a fitted effect of over 60% in size; settings: P. falciparum in erythrocytes, SYBR Green DNA, 72 h; series mostly up to 28.7 µM
How it was run: (§1)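 Fluorescence of SYBR Green-bound parasite DNA, read at 485/535 nm, served as the growth measure. Infected erythrocytes were cultured with compound 72 h; artemisinin (0.29 uM) and DMSO wells defined the normalization range.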

ATS189 = test: as above; settings: P. falciparum in erythrocytes, SYBR Green DNA, 72 h; series mostly up to 12.8 µM
How it was run: as §1

CP191 = test: as above; settings: P. falciparum in erythrocytes, SYBR Green DNA, 72 h; series mostly up to 12.8 µM
How it was run: as §1

CP192 = test: as above; settings: P. falciparum in erythrocytes, SYBR Green DNA, 72 h; series mostly up to 28.7 µM
How it was run: as §1

CP201 = test: as above; settings: P. falciparum in erythrocytes, SYBR Green DNA, 72 h; series mostly up to 12.8 µM
How it was run: as §1

CP238 = test: as above; settings: P. falciparum in erythrocytes, SYBR Green DNA, 72 h; series mostly up to 12.8 µM
How it was run: as §1

CP247 = test: as above; settings: P. falciparum in erythrocytes, SYBR Green DNA, 72 h; series mostly up to 12.8 µM
How it was run: as §1

CP250 = test: as above; settings: P. falciparum in erythrocytes, SYBR Green DNA, 72 h; series mostly up to 12.8 µM
How it was run: as §1

CP265 = test: as above; settings: P. falciparum in erythrocytes, SYBR Green DNA, 72 h; series mostly up to 12.8 µM
How it was run: as §1

Dd2 = test: as above; settings: P. falciparum in erythrocytes, SYBR Green DNA, 72 h; series mostly up to 12.8 µM
How it was run: as §1

FAB9 = test: as above; settings: P. falciparum in erythrocytes, SYBR Green DNA, 72 h; series mostly up to 12.8 µM
How it was run: as §1

N140 = test: as above; settings: P. falciparum in erythrocytes, SYBR Green DNA, 72 h; series mostly up to 12.8 µM
How it was run: as §1

P94_40 = test: as above; settings: P. falciparum in erythrocytes, SYBR Green DNA, 72 h; series mostly up to 12.8 µM
How it was run: as §1

PC15 = test: as above; settings: P. falciparum in erythrocytes, SYBR Green DNA, 72 h; series mostly up to 12.8 µM
How it was run: as §1

PC49 = test: as above; settings: P. falciparum in erythrocytes, SYBR Green DNA, 72 h; series mostly up to 12.8 µM
How it was run: as §1

[3] = molecular target: Muscarinic acetylcholine receptor M1 (Rattus norvegicus) (UniProt P08482); test: qHTS Assay for Antagonists of Acetylcholine Muscarinic M1 Receptor: Measurement of IP-One Response (AID 944); note: nearly all actives have a fitted effect of over 75% in size; note: potency is the fitted concentration of half-maximal effect
Sequence of Muscarinic acetylcholine receptor M1 (Rattus norvegicus) (P08482 whole entry, looked up): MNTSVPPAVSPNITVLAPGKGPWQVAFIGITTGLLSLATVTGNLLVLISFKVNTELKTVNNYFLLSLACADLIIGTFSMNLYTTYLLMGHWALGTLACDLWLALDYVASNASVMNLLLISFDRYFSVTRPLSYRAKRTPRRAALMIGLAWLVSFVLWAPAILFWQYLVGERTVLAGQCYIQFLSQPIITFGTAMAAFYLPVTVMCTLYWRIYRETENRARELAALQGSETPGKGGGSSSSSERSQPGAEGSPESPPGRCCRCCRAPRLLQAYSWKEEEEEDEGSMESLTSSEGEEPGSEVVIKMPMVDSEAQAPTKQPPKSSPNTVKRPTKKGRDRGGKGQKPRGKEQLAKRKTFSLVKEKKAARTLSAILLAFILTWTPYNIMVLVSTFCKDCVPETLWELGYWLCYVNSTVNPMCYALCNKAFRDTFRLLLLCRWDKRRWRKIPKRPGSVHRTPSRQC
How it was run: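 Antagonism was measured as loss of carbachol-driven (EC80) IP1 accumulation in CHO cells carrying rat M1, using a homogeneous IP-One TR-FRET kit read at 620 and 665 nm.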

## CCCN(CCC)C(=O)[C@@H](CCC(=O)O)NC(=O)c1ccccc1
[1]
  outcome: inactive
[2]
  outcome: inactive
AS120
  Potency: inactive
ATS189
  Potency: inactive
CP191
  Potency: inactive
CP192
  Potency: inactive
CP201
  Potency: inactive
CP238
  Potency: inactive
CP247
  Potency: inactive
CP250
  Potency: inactive
CP265
  Potency: inactive
Dd2
  Potency: inactive
FAB9
  Potency: inactive
N140
  Potency: inactive
P94_40
  Potency: inactive
PC15
  Potency: inactive
PC49
  Potency: inactive

## COc1cc(=O)n(C)c2c(OC[C@@H](O)C(C)(C)O)cccc12
[3]
  Potency: inactive

## C=CCc1ccccc1OC[C@H](O)CNC(C)C
[3]
  Potency: inactive

## CC(C)(C)NC[C@H](O)c1cc(O)cc(O)c1
[1]
  outcome: inactive
[2]
  outcome: inactive
AS120
  Potency: inactive
ATS189
  Potency: inactive
CP191
  Potency: inactive
CP192
  Potency: inactive
CP201
  Potency: inactive
CP238
  Potency: inactive
CP247
  Potency: inactive
CP250
  Potency: inactive
CP265
  Potency: inactive
Dd2
  Potency: inactive
FAB9
  Potency: inactive
N140
  Potency: inactive
P94_40
  Potency: inactive
PC15
  Potency: inactive
PC49
  Potency: inactive

## O=C(c1ccccc1)c1ccc2n1CC[C@H]2C(=O)O
[3]
  Potency: inactive
[1]
  outcome: inactive
AS120
  Potency: inactive
ATS189
  Potency: inactive
CP191
  Potency: inactive
CP192
  Potency: inactive
CP201
  Potency: inactive
CP238
  Potency: inactive
CP247
  Potency: inactive
CP250
  Potency: inactive
CP265
  Potency: inactive
Dd2
  Potency: inactive
FAB9
  Potency: inactive
N140
  Potency: inactive
P94_40
  Potency: inactive
PC15
  Potency: inactive
PC49
  Potency: inactive

## CC[C@]1(C)CC(=O)NC1=O
[1]
  outcome: inactive
[2]
  outcome: inactive
AS120
  Potency: inactive
ATS189
  Potency: inactive
CP191
  Potency: inactive
CP192
  Potency: inactive
CP201
  Potency: inactive
CP238
  Potency: inactive
CP247
  Potency: inactive
CP250
  Potency: inactive
CP265
  Potency: inactive
Dd2
  Potency: inactive
FAB9
  Potency: inactive
N140
  Potency: inactive
P94_40
  Potency: inactive
PC15
  Potency: inactive
PC49
  Potency: inactive

## CN1C(=O)CC[C@@H]1c1cccnc1
[3]
  Potency: inactive

## O=C(C1CCCCC1)N1CC(=O)N2CCc3ccccc3[C@@H]2C1
[1]
  outcome: inactive
[2]
  outcome: inactive

## Cc1cccc(C)c1OC[C@H](C)N
[3]
  Potency: inactive

## c1ccc([C@@H]2CN3CCSC3=N2)cc1
[3]
  Potency: inactive

## C[C@@H]1COc2c(N3CCN(C)CC3)c(F)cc3c(=O)c(C(=O)O)cn1c23
[3]
  Potency: inactive
[1]
  outcome: inactive
[2]
  outcome: inactive
AS120
  Potency: inactive
ATS189
  Potency: inactive
CP191
  Potency: inactive
CP192
  Potency: inactive
CP201
  Potency: inactive
CP238
  Potency: inactive
CP247
  Potency: inactive
CP250
  Potency: inactive
CP265
  Potency: inactive
Dd2
  Potency: inactive
FAB9
  Potency: inactive
N140
  Potency: inactive
P94_40
  Potency: inactive
PC15
  Potency: inactive
PC49
  Potency: inactive

## CCn1cc(C(=O)O)c(=O)c2cc(F)c(N3CCN[C@@H](C)C3)c(F)c21
[3]
  Potency: inactive
[1]
  outcome: inactive
[2]
  outcome: inactive
AS120
  Potency: inactive
ATS189
  Potency: inactive
CP191
  Potency: inactive
CP192
  Potency: inactive
CP201
  Potency: inactive
CP238
  Potency: inactive
CP247
  Potency: inactive
CP250
  Potency: inactive
CP265
  Potency: inactive
Dd2
  Potency: inactive
FAB9
  Potency: inactive
N140
  Potency: inactive
P94_40
  Potency: inactive
PC15
  Potency: inactive
PC49
  Potency: inactive

## CC(C)NC[C@H](O)c1cc(O)cc(O)c1
[1]
  outcome: inactive
[2]
  outcome: inactive
AS120
  Potency: inactive
ATS189
  Potency: inactive
CP191
  Potency: inactive
CP192
  Potency: inactive
CP201
  Potency: inactive
CP238
  Potency: inactive
CP247
  Potency: inactive
CP250
  Potency: inactive
CP265
  Potency: inactive
Dd2
  Potency: inactive
FAB9
  Potency: inactive
N140
  Potency: inactive
P94_40
  Potency: inactive
PC15
  Potency: inactive
PC49
  Potency: inactive

## CC(C)COC[C@H](CN(Cc1ccccc1)c1ccccc1)N1CCCC1
[3]
  Potency: inactive

## CN(C)CC[C@@H](c1ccccc1)c1ccccn1
[3]
  Potency: 10 µM (active)

## CN1CCc2cccc3c2[C@@H]1Cc1ccc(O)c(O)c1-3
[3]
  Potency: inactive

## CO/N=C(\C(=O)N[C@@H]1C(=O)N2C(C(=O)O)=C(COC(C)=O)CS[C@@H]12)c1csc(N)n1
[3]
  Potency: inactive
[1]
  outcome: inactive
[2]
  outcome: inactive
AS120
  Potency: inactive
ATS189
  Potency: inactive
CP191
  Potency: inactive
CP192
  Potency: inactive
CP201
  Potency: inactive
CP238
  Potency: inactive
CP247
  Potency: inactive
CP250
  Potency: inactive
CP265
  Potency: inactive
Dd2
  Potency: inactive
FAB9
  Potency: inactive
N140
  Potency: inactive
P94_40
  Potency: inactive
PC15
  Potency: inactive
PC49
  Potency: inactive

## NC(=O)OC[C@H](O)COc1ccc(Cl)cc1
[1]
  outcome: inactive
[2]
  outcome: inactive
AS120
  Potency: inactive
ATS189
  Potency: inactive
CP191
  Potency: inactive
CP192
  Potency: inactive
CP201
  Potency: inactive
CP238
  Potency: inactive
CP247
  Potency: inactive
CP250
  Potency: inactive
CP265
  Potency: inactive
Dd2
  Potency: inactive
FAB9
  Potency: inactive
N140
  Potency: inactive
P94_40
  Potency: inactive
PC15
  Potency: inactive
PC49
  Potency: inactive

## C[n+]1ccccc1/C=N\O
[1]
  outcome: inactive
[2]
  outcome: inactive
AS120
  Potency: inactive
ATS189
  Potency: inactive
CP191
  Potency: inactive
CP192
  Potency: inactive
CP201
  Potency: inactive
CP238
  Potency: inactive
CP247
  Potency: inactive
CP250
  Potency: inactive
CP265
  Potency: inactive
Dd2
  Potency: inactive
FAB9
  Potency: inactive
N140
  Potency: inactive
P94_40
  Potency: inactive
PC15
  Potency: inactive
PC49
  Potency: inactive

## CC(=O)Nc1c(I)c(C(=O)N[C@H]2[C@@H](O)[C@H](O)[C@H](CO)O[C@@H]2O)c(I)c(N(C)C(C)=O)c1I
[1]
  outcome: inactive
[2]
  outcome: inactive
AS120
  Potency: inactive
ATS189
  Potency: inactive
CP191
  Potency: inactive
CP192
  Potency: inactive
CP201
  Potency: inactive
CP238
  Potency: inactive
CP247
  Potency: inactive
CP250
  Potency: inactive
CP265
  Potency: inactive
Dd2
  Potency: inactive
FAB9
  Potency: inactive
N140
  Potency: inactive
P94_40
  Potency: inactive
PC15
  Potency: inactive
PC49
  Potency: inactive

## CCN[C@@H]1C[C@H](C)S(=O)(=O)c2sc(S(N)(=O)=O)cc21
[1]
  outcome: inactive
[2]
  outcome: inactive
AS120
  Potency: inactive
ATS189
  Potency: inactive
CP191
  Potency: inactive
CP192
  Potency: inactive
CP201
  Potency: inactive
CP238
  Potency: inactive
CP247
  Potency: inactive
CP250
  Potency: inactive
CP265
  Potency: inactive
Dd2
  Potency: inactive
FAB9
  Potency: inactive
N140
  Potency: inactive
P94_40
  Potency: inactive
PC15
  Potency: inactive
PC49
  Potency: inactive

## CC(=O)OCC1=C(C(=O)O)N2C(=O)[C@@H](NC(=O)Cc3cccs3)[C@@H]2SC1
[3]
  Potency: inactive
